Measured values reported in PubChem BioAssay (Tox21).
Results filed as inconclusive are left out. Activity calls are given as the source filed them. Unless noted, calls come from the whole dose curve; as a rule, active = well fitted curve in the direction sought with a large enough effect in the repeat runs; inconclusive = weak or mixed curves; inactive = no such curve, though single readings can be large; an effect the other way counts as inactive or inconclusive.

Legend:
[1] = qHTS assay to identify small molecule antagonists of the estrogen related receptor (ERR) signaling pathway from Tox21 library - cell viability counter screen (AID 1224834); note: nearly all actives have a fitted effect of over 30% in size; note: potency is the fitted concentration of half-maximal effect
Method in brief: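 CellTiter-Fluor fluorescence measured; ERR cells; 17.5 h compound incubation at 37 C; 30 min reagent step.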

[2] = biological target: Luciferin 4-monooxygenase (Photinus pyralis) (UniProt P08659); test: qHTS assay to identify small molecule inhibitors of firefly luciferase (AID 1224835); note: nearly all actives have a fitted effect of over 25% in size; note: potency is the fitted concentration of half-maximal effect; for activity change, negative = inhibition: series mostly up to about 120 µM
Method in brief: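 Inhibition of purified Photinus luciferase is measured by luminescence. Substrate levels (D-luciferin, ATP) sit at their KM values. Each compound is tested in a concentration series.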

[3] = qHTS assay to identify small molecule agonists of the constitutive androstane receptor (CAR) signaling pathway - cell viability counter screen (AID 1224836); note: series mostly up to about 92 µM; nearly all actives have a fitted effect of over 45% in size
Method in brief: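 Counter screen multiplexed with the CAR reporter readout: HepG2 cells co-transfected with hCAR and the CYP2B6-2.2kb construct receive a 15-concentration compound series and 0.75 uM PK11195 (final), then CellTiter-Fluor fluorescence is read after 23 h.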

[4] = qHTS assay to identify small molecule antagonists of the constitutive androstane receptor (CAR) signaling pathway - cell viability counter screen (AID 1224837); note: series mostly up to about 92 µM; nearly all actives have a fitted effect of over 45% in size
Method in brief: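 Using CellTiter-Fluor, viability is scored in HepG2 cells stably carrying hCAR and a 2.2kb CYP2B6 reporter after 23 hr compound exposure across 15 concentrations, with CITCO present at 50 nM.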

[5] = biological target: Nuclear receptor subfamily 1 group I member 3 (Homo sapiens) (UniProt Q14994); test: qHTS assay to identify small molecule antagonists of the constitutive androstane receptor (CAR) signaling pathway (AID 1224838);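 note: HepG2 cells stably expressing hCAR with CYP2B6 luciferase reporter stimulated by CITCO; nearly all actives have a fitted effect of over 40% in size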
Method in brief: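 Reporter luminescence was quantified after 24 h exposure of hCAR/CYP2B6-2.2kb double-stable HepG2 cells to compounds at 15 concentrations in the presence of 50 nM CITCO final.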

[6] = biological target: Nuclear receptor subfamily 1 group I member 3 (Homo sapiens) (UniProt Q14994); test: qHTS assay to identify small molecule agonists of the constitutive androstane receptor (CAR) signaling pathway (AID 1224839); note: series mostly up to about 92 µM; nearly all actives have a fitted effect of over 15% in size
Method in brief: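 A 15-concentration quantitative screen uses HepG2 cells co-transfected stably with human CAR and CYP2B6-2.2kb reporter. Treatment lasts 24 h with 0.75 uM PK11195 final present; ONE-Glo luminescence is the signal.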

[7] = qHTS assay to identify small molecule antagonists of the estrogen related receptor signaling pathway with the pleiotropic PPARgamma coactivator (PGC) from Tox21 10K library - cell viability counter screen (AID 1224840; active = well fitted cell-killing curve with a large enough effect in the repeat runs, not every such curve was filed as active; note: nearly all actives have a fitted effect of over 40% in size)
Method in brief: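 Here the PGC/ERR cells serve as a cytotoxicity control: they are exposed to compounds for 17.5 hours at 37 C, and live-cell signal is quantified using CellTiter-Fluor fluorescence.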

[8] = qHTS assay to identify small molecule antagonists of the estrogen related receptor signaling pathway with the pleiotropic PPARgamma coactivator (PGC) from Tox21 10K library (AID 1224841; call rule not given here; note: series mostly up to about 92 µM; actives are mostly falling curves and most rising ones were filed inactive; nearly all actives have a fitted effect of over 50% in size)
Method in brief: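 Each well held 2,000 PGC/ERR cells, pre-incubated six hours (37 C, 5% CO2). Test substances in DMSO were added by pin tool and left for 18 h at 37 C before luciferase detection by One-Glo.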

[9] = qHTS assay to identify small molecule agonists of the estrogen related receptor signaling pathway with the pleiotropic PPARgamma coactivator (PGC) from Tox21 10K library (AID 1224842); note: nearly all actives have a fitted effect of over 15% in size
Method in brief: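 Luminescence from One-Glo (30 min, room temperature) measured after PGC/ERR cells had 18 h at 37 C with pinned compound (23 nL in DMSO). Cells had been seeded at 2,000 per well and pre-incubated 6 h.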

[10] = biological target: Thyrotropin receptor (Homo sapiens) (UniProt P16473); test: qHTS assay to identify small molecule agonists of the thyroid stimulating hormone receptor (TSHR) signaling pathway (AID 1224843; calls by dose curve; note: nearly all actives have a fitted effect of over 45% in size)
Method in brief: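 HEK293 cells stably bearing the thyrotropin receptor were plated at 800 cells/well and challenged with compound (30 min, RT). Accumulated cAMP was quantified via cAMP-d2 competing for cryptate-tagged antibody.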
% is set by controls: 0 for no effect and ±100 for the full control effect.

Luciferin 4-monooxygenase (Photinus pyralis), sequence (P08659 whole entry, looked up): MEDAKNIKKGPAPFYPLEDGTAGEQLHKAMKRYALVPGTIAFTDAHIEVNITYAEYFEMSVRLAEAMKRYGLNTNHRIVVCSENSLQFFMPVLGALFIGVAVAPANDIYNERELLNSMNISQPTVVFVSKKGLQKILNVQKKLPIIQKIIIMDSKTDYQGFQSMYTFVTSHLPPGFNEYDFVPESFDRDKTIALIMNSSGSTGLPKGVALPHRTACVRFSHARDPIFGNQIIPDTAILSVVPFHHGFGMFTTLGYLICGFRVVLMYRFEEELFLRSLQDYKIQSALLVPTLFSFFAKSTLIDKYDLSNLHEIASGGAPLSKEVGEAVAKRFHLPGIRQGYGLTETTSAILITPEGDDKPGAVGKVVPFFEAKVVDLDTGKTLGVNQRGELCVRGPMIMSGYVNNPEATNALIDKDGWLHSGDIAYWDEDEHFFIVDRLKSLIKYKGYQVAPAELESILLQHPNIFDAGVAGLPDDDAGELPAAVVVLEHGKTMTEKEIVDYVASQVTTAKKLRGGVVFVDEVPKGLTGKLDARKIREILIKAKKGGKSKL
Thyrotropin receptor (Homo sapiens), sequence (P16473 whole entry, looked up): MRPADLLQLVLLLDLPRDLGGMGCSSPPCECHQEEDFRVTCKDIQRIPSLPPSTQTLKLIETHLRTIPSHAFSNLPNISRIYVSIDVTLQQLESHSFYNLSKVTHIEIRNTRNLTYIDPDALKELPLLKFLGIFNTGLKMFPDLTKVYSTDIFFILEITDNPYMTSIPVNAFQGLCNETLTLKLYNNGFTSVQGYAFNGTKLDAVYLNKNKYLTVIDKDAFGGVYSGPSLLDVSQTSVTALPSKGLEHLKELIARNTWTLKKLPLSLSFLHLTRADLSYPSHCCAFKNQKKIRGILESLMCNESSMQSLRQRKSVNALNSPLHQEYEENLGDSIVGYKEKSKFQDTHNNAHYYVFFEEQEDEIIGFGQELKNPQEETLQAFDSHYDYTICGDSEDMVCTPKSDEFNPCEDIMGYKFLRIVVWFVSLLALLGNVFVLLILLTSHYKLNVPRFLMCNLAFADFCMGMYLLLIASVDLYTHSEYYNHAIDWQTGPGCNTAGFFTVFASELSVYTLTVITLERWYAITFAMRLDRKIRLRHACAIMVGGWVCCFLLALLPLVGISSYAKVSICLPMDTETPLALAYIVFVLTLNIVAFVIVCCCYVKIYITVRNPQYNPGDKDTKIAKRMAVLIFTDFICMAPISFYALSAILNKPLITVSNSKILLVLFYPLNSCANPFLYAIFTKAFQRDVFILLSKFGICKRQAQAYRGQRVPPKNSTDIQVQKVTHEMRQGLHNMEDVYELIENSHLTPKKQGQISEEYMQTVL
Nuclear receptor subfamily 1 group I member 3 (Homo sapiens), sequence (Q14994 whole entry, looked up): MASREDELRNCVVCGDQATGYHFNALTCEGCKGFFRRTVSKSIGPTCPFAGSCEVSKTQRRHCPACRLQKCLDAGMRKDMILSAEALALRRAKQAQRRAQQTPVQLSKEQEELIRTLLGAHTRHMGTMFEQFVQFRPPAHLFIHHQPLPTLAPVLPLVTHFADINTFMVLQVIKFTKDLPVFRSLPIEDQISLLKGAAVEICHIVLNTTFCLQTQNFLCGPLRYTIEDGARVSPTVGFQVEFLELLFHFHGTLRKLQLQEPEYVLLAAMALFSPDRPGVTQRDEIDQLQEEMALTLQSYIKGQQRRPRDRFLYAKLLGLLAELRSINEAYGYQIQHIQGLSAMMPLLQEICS

CC(C)(CO)[C@@H](O)C(=O)NCCC(=O)O
inactive: Potency [1] | Potency [2] | Potency [3] | Potency [4] | Potency [5] | Potency [6] | Potency [7] | Potency [8] | Potency [9] | Potency [10]

CCN(CC)C(=O)N(CC)CC
inactive: Potency [1] | Potency [2] | Potency [3] | Potency [4] | Potency [5] | Potency [6] | Potency [7]

O=C1CCC(C2CCCCC2)CC1
inactive: Potency [1] | Potency [2] | Potency [3] | Potency [4] | Potency [5] | Potency [6] | Potency [7] | Potency [8] | Potency [9] | Potency [10]

CC(C)CC(=O)OCc1ccccc1
inactive: Potency [1] | Potency [2] | Potency [3] | Potency [4] | Potency [5] | Potency [7]

O=C(Cl)c1cccc([N+](=O)[O-])c1
inactive: Potency [1] | Potency [2] | Potency [3] | Potency [4] | Potency [5] | Potency [6] | Potency [7] | Potency [8] | Potency [9] | Potency [10]

Cc1c(C(=O)NCCO)[n+](=O)c2ccccc2n1[O-]
inactive: Potency [1] | Potency [2] | Potency [3] | Potency [4] | Potency [5] | Potency [6] | Potency [7] | Potency [10]

CN1[C@@H]2CC[C@H]1CC(OC(=O)c1c[nH]c3ccccc13)C2 (stereo not given in full)
inactive: Potency [1] | Potency [2] | Potency [3] | Potency [4] | Potency [5] | Potency [6] | Potency [7] | Potency [10]

CC(=O)N(CC(O)CN(C(C)=O)c1c(I)c(C(=O)NCC(O)CO)c(I)c(C(=O)NCC(O)CO)c1I)c1c(I)c(C(=O)NCC(O)CO)c(I)c(C(=O)NCC(O)CO)c1I (stereo not given)
inactive: Potency [1] | Potency [2] | Potency [3] | Potency [4] | Potency [5] | Potency [6] | Potency [10]

COc1ccccc1N1CCN(CCCNc2cc(=O)n(C)c(=O)n2C)CC1
inactive: Potency [1] | Potency [2] | Potency [3] | Potency [4] | Potency [5] | Potency [6] | Potency [7] | Potency [8] | Potency [9] | Potency [10]

CC(C)=CCCC(C)CCOC=O (stereo not given)
inactive: Potency [1] | Potency [2] | Potency [3] | Potency [4] | Potency [5] | Potency [6] | Potency [10]

CCCCNCCCC
inactive: Potency [1] | Potency [2] | Potency [3] | Potency [4] | Potency [5] | Potency [6] | Potency [7] | Potency [8] | Potency [9] | Potency [10]

Cc1ccc([N+](=O)[O-])cc1Cl
inactive: Potency [1] | Potency [2] | Potency [3] | Potency [4] | Potency [5] | Potency [6] | Potency [7] | Potency [8] | Potency [9]

C=Cc1ccccc1
inactive: Potency [1] | Potency [2] | Potency [3] | Potency [4] | Potency [5] | Potency [7]

CC(C)C(=O)OC/C=C/c1ccccc1
inactive: Potency [1] | Potency [3] | Potency [4] | Potency [5] | Potency [6] | Potency [7] | Potency [8] | Potency [9] | Potency [10]
active: Potency [2] 71 µM

Cn1cnc2c(F)c(Nc3ccc(Br)cc3Cl)c(C(=O)NOCCO)cc21
inactive: Potency [1] | Potency [2] | Potency [3] | Potency [4] | Potency [5] | Potency [6] | Potency [7] | Potency [8] | Potency [9]

CC(C)CCCCCCc1ccc(OCCOCCO)cc1
inactive: Potency [1] | Potency [2] | Potency [3] | Potency [4] | Potency [5] | Potency [6] | Potency [8] | Potency [9] | Potency [10]

O=c1[nH]cnc2c1ncn2[C@@H]1O[C@H](CO)[C@@H](O)[C@H]1O
inactive: Potency [1] | Potency [2] | Potency [3] | Potency [4] | Potency [5] | Potency [6] | Potency [7] | Potency [8] | Potency [9] | Potency [10]

C[C@@H]1CN(c2c(F)c(F)c3c(=O)c(C(=O)O)cn(C4CC4)c3c2F)C[C@H](C)N1
inactive: viability change, negative = cytotoxic [1] 2.27% [at 19 µM] | activity change, negative = inhibition [2] 4.05% [at 23.6 µM] | viability change, negative = cytotoxic [3] 4.91% [at 19 µM] | activity change, negative = cytotoxicity [4] 2.19% [at 19 µM] | activity, negative = inhibition [5] 14.9% [at 19 µM] | activation [6] 0.519% [at 19 µM] | viability change, negative = cytotoxic [7] 2.41% [at 19 µM] | activity, negative = inhibition [8] 20.9% [at 19 µM] | activation [9] 6.21% [at 19 µM]

CCN(CC)CCNC(=O)COc1ccc(Cl)cc1
inactive: Potency [1] | Potency [2] | Potency [3] | Potency [4] | Potency [5] | Potency [6] | Potency [10]

Cc1cc(S(=O)(=O)O)c(N)cc1Cl
inactive: Potency [1] | Potency [2] | Potency [3] | Potency [4] | Potency [5] | Potency [6] | Potency [7]

CCCCN1C[C@H](O)[C@@H](O)[C@H](O)[C@H]1CO
inactive: Potency [1] | Potency [2] | Potency [3] | Potency [4] | Potency [5] | Potency [6] | Potency [7]

CCCc1c2oc(C(=O)O)cc(=O)c2cc2c(=O)cc(C(=O)O)n(CC)c12
inactive: Potency [1] | Potency [2] | Potency [3] | Potency [4] | Potency [5] | Potency [6] | Potency [7] | Potency [8] | Potency [9] | Potency [10]

Cc1ccsc1C(=CCCN1CCC[C@@H](C(=O)O)C1)c1sccc1C
inactive: Potency [1] | Potency [2] | Potency [3] | Potency [4] | Potency [5] | Potency [6] | Potency [7] | Potency [10]

CCC(=O)c1ccc2c(c1)N(CCCN(C)C)c1ccccc1S2
inactive: Potency [2] | Potency [3] | Potency [4] | Potency [5] | Potency [6]
active: Potency [1] 26.6 µM

OC[C@H]1O[C@@H](O[C@H]2[C@H](O)[C@@H](O)[C@H](O)O[C@@H]2CO)[C@H](O)[C@@H](O)[C@H]1O
inactive: Potency [1] | Potency [2] | Potency [3] | Potency [4] | Potency [5] | Potency [6] | Potency [7] | Potency [8] | Potency [9] | Potency [10]
